# Data reported in PubChem BioAssay (EPA / NIEHS).
# Activity calls are given as the source filed them. The calls were made as follows: active = hit-call score of the fitted dose curve at least 0.9, where 1 is the maximum; inactive = score below 0.9.
# What was measured:
# [1] = read-out: Matrix Metallopeptidase 1 (MMP1), MMP1 (gene 4312); assay: BSK_hDFCGF_MMP1: BioMAP Diversity Plus: hDFCGF Assay for Matrix Metallopeptidase 1 (MMP1) Biomarker Activity (AID 2283064); settings: primary human foreskin fibroblasts; actives raise or lower the signal
# Method in brief: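 Primary human foreskin fibroblasts exposed to chemicals for 24 h; MMP1 measured by ELISA. Cytotoxicity tracked by SRB staining in parallel cultures; bidirectional fit relative to DMSO.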
# [2] = read-out: Plasminogen activator inhibitor-1 (PAI1), SERPINE1 (gene 5054); assay: BSK_hDFCGF_PAI1: BioMAP Diversity Plus: hDFCGF Assay for Plasminogen activator inhibitor-1 (PAI1) Biomarker Activity (AID 2283066); settings: primary human foreskin fibroblasts; actives raise or lower the signal
# Method in brief: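 Human foreskin fibroblasts in the hDFCGF system were dosed with compound for 24 h; PAI-1 was quantified by ELISA. Bidirectional curve fitting used DMSO as negative control and baseline.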
# [3] = read-out: Intercellular Adhesion Molecule 1 (ICAM1), ICAM1 (gene 3383); assay: BSK_KF3CT_ICAM1: BioMAP Diversity Plus: KF3CT Assay for Intercellular Adhesion Molecule 1 (ICAM1) Biomarker Activity (AID 2283067); settings: primary human keratinocytes with fibroblasts; actives raise or lower the signal
# Method in brief: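 Cell-surface ICAM-1 was measured by ELISA 24 h after dosing primary human skin keratinocytes co-cultured with fibroblasts. Parallel SRB staining tracked overt cytotoxicity. Gain or loss of signal was fitted relative to DMSO.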
# [4] = read-out: Interferon-gamma inducible Protein 10 (IP10), CXCL10 (gene 3627); assay: BSK_KF3CT_IP10: BioMAP Diversity Plus: KF3CT Assay for Interferon-gamma inducible Protein 10 (IP10) Biomarker Activity (AID 2283068); settings: primary human keratinocytes with fibroblasts; actives raise or lower the signal
# Method in brief: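 In a primary skin co-culture of keratinocytes and fibroblasts, IP-10 is quantified by ELISA at 24 h after dosing. SRB staining of parallel wells monitors overt toxicity. Curves are fitted both directions against DMSO.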
# [5] = BSK_KF3CT_SRB: Viability Assessment in the BioMAP Diversity Plus: KF3CT Assay (AID 2283069); settings: primary human keratinocytes with fibroblasts;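 also: total protein by sulforhodamine B staining as a cytotoxicity measure; read 24 h after compound addition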
# Method in brief: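 Human keratinocyte and foreskin fibroblast co-culture exposed to chemical for 24 h. Total protein measured in parallel cultures by 0.1% sulforhodamine B staining after 10% TCA fixation, read at 560 nm; bidirectional fit relative to DMSO.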
# [6] = read-out: Interleukin-1 alpha (IL1a), IL1A (gene 3552); assay: BSK_KF3CT_IL1a: BioMAP Diversity Plus: KF3CT Assay for Interleukin-1 alpha (IL1a) Biomarker Activity (AID 2283070); settings: primary human keratinocytes with fibroblasts; actives raise or lower the signal
# Method in brief: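 Primary human keratinocyte plus foreskin fibroblast co-culture, dosed and measured at 24 h in 96-well plates. IL-1a level quantified by ELISA; bidirectional fit relative to DMSO.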
# [7] = read-out: TIMP metallopeptidase inhibitor 2 (TIMP2), TIMP2 (gene 7077); assay: BSK_KF3CT_TIMP2: BioMAP Diversity Plus: KF3CT Assay for TIMP metallopeptidase inhibitor 2 (TIMP2) Biomarker Activity (AID 2283071); settings: primary human keratinocytes with fibroblasts; actives raise or lower the signal
# Method in brief: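 Human primary keratinocyte/foreskin fibroblast co-culture dosed with chemical and sampled at 24 h. TIMP-2 levels quantified by ELISA; bidirectional fitting against DMSO negative control as baseline.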
# [8] = read-out: Transforming growth factor beta 1 (TGFb1), TGFB1 (gene 7040); assay: BSK_KF3CT_TGFb1: BioMAP Diversity Plus: KF3CT Assay for Transforming growth factor beta 1 (TGFb1) Biomarker Activity (AID 2283072); settings: primary human keratinocytes with fibroblasts; actives raise or lower the signal
# Method in brief: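 Human keratinocyte plus foreskin fibroblast primary co-culture, dosed with chemical for 24 h. TGF-b1 quantified by ELISA. Activity fitted bidirectionally against DMSO negative control as baseline.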
# [9] = read-out: C-C motif chemokine 2 (Homo sapiens) (UniProt P13500); assay: BSK_KF3CT_MCP1: BioMAP Diversity Plus: KF3CT Assay for Monocyte Chemoattractant Protein 1 (MCP1/CCL2) Biomarker Activity (AID 2283073); settings: primary human keratinocytes with fibroblasts; actives raise or lower the signal
# Method in brief: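 ELISA read-out of MCP-1, 24 h post-dose, in primary human skin keratinocytes co-cultured with fibroblasts. Parallel SRB staining monitors cytotoxicity; changes fitted both directions relative to DMSO.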
# [10] = read-out: Matrix Metallopeptidase 9 (MMP9), MMP9 (gene 4318); assay: BSK_KF3CT_MMP9: BioMAP Diversity Plus: KF3CT Assay for Matrix Metallopeptidase 9 (MMP9) Biomarker Activity (AID 2283074); settings: primary human keratinocytes with fibroblasts; actives raise or lower the signal
# Method in brief: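 Human keratinocyte and foreskin fibroblast co-culture exposed to chemicals for 24 h; MMP9 biomarker measured by ELISA, bidirectional fitting relative to DMSO; cytotoxicity tracked by SRB total protein staining in parallel cultures.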
# [11] = read-out: urokinase plasminogen activator (uPA), PLAU (gene 5328); assay: BSK_KF3CT_uPA: BioMAP Diversity Plus: KF3CT Assay for urokinase plasminogen activator (uPA) Biomarker Activity (AID 2283075); settings: primary human keratinocytes with fibroblasts; actives raise or lower the signal
# Method in brief: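 Primary human keratinocyte/foreskin fibroblast co-culture exposed to chemical; uPA measured by ELISA at 24 h. Bidirectional fit versus DMSO, with parallel SRB total-protein staining for cytotoxicity.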
# [12] = read-out: CD40, CD40 (gene 958); assay: BSK_LPS_CD40: BioMAP Diversity Plus: LPS Assay for CD40 Biomarker Activity (AID 2283076); settings: primary human HUVEC with PBMC; actives raise or lower the signal
# Method in brief: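 In the LPS system of human endothelial cells with peripheral blood mononuclear cells, CD40 levels were read by ELISA 24 h post-treatment. Signal changes in either direction were fitted against the DMSO baseline, with parallel SRB protein staining.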
# [13] = read-out: E-selectin (Homo sapiens) (UniProt P16581); assay: BSK_LPS_Eselectin: BioMAP Diversity Plus: LPS Assay for Eselectin Biomarker Activity (AID 2283077); settings: primary human HUVEC with PBMC; actives raise or lower the signal
# Method in brief: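 E-selectin ELISA on LPS-stimulated endothelial cell/PBMC co-cultures, read 24 h post-treatment; gains and losses fitted against DMSO. Parallel SRB staining (0.1% SRB after 10% TCA fixation, 560 nm) flags overt cytotoxicity.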
# [14] = read-out: Interleukin-8 (IL8), CXCL8 (gene 3576); assay: BSK_LPS_IL8: BioMAP Diversity Plus: LPS Assay for Interleukin-8 (IL8) Biomarker Activity (AID 2283078); settings: primary human HUVEC with PBMC; actives raise or lower the signal
# Method in brief: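 ELISA read-out of IL-8 after 24 h chemical treatment of LPS-activated endothelial/PBMC human primary co-cultures. Changes either up or down relative to DMSO; overt cytotoxicity checked by sulforhodamine B staining in parallel wells.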
# [15] = BSK_LPS_SRB: Viability Assessment in the BioMAP Diversity Plus: LPS Assay (AID 2283079); settings: primary human HUVEC with PBMC;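 also: total protein by sulforhodamine B absorbance as a cytotoxicity measure; measured one day after compound addition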
# Method in brief: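 SRB viability endpoint: cells fixed with 10% TCA, stained with 0.1% SRB, read at 560 nm, 24 h post-dose. HUVEC/PBMC co-culture; signal change in either direction scored relative to DMSO.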
# [16] = read-out: Interleukin-1 alpha (IL1a), IL1A (gene 3552); assay: BSK_LPS_IL1a: BioMAP Diversity Plus: LPS Assay for Interleukin-1 alpha (IL1a) Biomarker Activity (AID 2283080); settings: primary human HUVEC with PBMC; actives raise or lower the signal
# Method in brief: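 Readout is IL-1a level by ELISA, 24 h post-dose, fitted as gain or loss relative to DMSO. System: LPS-activated human primary co-culture of vascular endothelium and peripheral blood mononuclear cells, with parallel SRB total-protein cytotoxicity.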
# [17] = read-out: Monocyte Chemoattractant Protein-1 (MCP1), CCL2 (gene 6347); assay: BSK_LPS_MCP1: BioMAP Diversity Plus: LPS Assay for Monocyte Chemoattractant Protein-1 (MCP1) Biomarker Activity (AID 2283081); settings: primary human HUVEC with PBMC; actives raise or lower the signal;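 as to AC50: secreted MCP-1 protein quantified by ELISA in culture supernatant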
# Method in brief: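 Secreted MCP-1 read by ELISA at 24 h post-dosing in an LPS-activated co-culture of endothelial cells with peripheral blood mononuclear cells. Fits run in both directions, DMSO as baseline; parallel SRB staining tracks overt cytotoxicity.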
# [18] = BSK_LPS_PGE2: BioMAP Diversity Plus: LPS Assay for Prostaglandin E2 (PGE2) Biomarker Activity (AID 2283082); settings: primary human HUVEC with PBMC; actives raise or lower the signal;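 as to AC50: secreted prostaglandin E2 measured by ELISA in LPS-stimulated co-culture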
# Method in brief: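 HUVEC plus PBMC co-culture stimulated with LPS; secreted PGE2 quantified by ELISA 24 h after chemical dosing. Activity fitted bidirectionally against DMSO as negative control and baseline; parallel SRB total-protein staining served as cytotoxicity check.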
# [19] = read-out: Macrophage colony-stimulating factor (MCSF), CSF1 (gene 1435); assay: BSK_LPS_MCSF: BioMAP Diversity Plus: LPS Assay for Macrophage colony-stimulating factor (MCSF) Biomarker Activity (AID 2283083); settings: primary human HUVEC with PBMC; actives raise or lower the signal
# Method in brief: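 Bidirectional fitting against DMSO was applied to M-CSF levels read by ELISA at 24 h post-dose. The system pairs human umbilical vein endothelium with peripheral blood mononuclear cells; parallel SRB staining tracked cytotoxicity.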
# [20] = read-out: Vascular cell adhesion molecule 1 (VCAM1), VCAM1 (gene 7412); assay: BSK_hDFCGF_VCAM1: BioMAP Diversity Plus: hDFCGF Assay for Vascular cell adhesion molecule 1 (VCAM1) Biomarker Activity (AID 2283065); settings: primary human foreskin fibroblasts; actives raise or lower the signal;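 also: VCAM-1 protein level quantified by ELISA after 24 h chemical exposure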
# Method in brief: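 ELISA readout of VCAM-1 on human dermal fibroblast primary cultures, 24 h after chemical exposure. Gain or loss of signal fitted in both directions against DMSO baseline.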
# Chain of E-selectin (Homo sapiens) (P16581 whole entry, looked up): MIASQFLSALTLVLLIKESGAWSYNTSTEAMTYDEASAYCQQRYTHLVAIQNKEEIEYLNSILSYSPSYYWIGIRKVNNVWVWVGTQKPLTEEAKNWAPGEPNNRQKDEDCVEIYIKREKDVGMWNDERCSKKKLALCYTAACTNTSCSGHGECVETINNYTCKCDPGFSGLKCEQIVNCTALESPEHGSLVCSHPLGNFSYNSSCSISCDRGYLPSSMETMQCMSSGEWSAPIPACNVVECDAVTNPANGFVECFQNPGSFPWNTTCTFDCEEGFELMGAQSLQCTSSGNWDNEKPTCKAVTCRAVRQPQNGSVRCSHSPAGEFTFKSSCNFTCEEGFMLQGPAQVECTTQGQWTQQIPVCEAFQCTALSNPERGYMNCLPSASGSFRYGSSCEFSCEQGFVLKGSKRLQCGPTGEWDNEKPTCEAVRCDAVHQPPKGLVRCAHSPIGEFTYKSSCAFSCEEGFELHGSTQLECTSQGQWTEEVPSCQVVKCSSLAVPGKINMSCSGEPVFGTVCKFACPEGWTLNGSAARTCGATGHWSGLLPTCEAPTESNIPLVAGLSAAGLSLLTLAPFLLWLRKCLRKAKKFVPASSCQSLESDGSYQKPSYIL
smiles,measurement,setting,value
CC(C=O)Cc1ccc2c(c1)OCO2 (configuration not stated),outcome,[1],inactive
same,outcome,[2],inactive
same,outcome,[3],inactive
same,outcome,[4],inactive
same,outcome,[5],inactive
same,outcome,[6],inactive
same,outcome,[7],inactive
same,outcome,[8],inactive
same,outcome,[9],inactive
same,outcome,[10],inactive
same,outcome,[11],inactive
same,outcome,[12],inactive
same,outcome,[13],inactive
same,outcome,[14],inactive
same,outcome,[15],inactive
same,outcome,[16],inactive
same,outcome,[17],inactive
same,outcome,[18],inactive
same,outcome,[19],inactive
CCOC(=O)C(SP(=S)(OC)OC)c1ccccc1 (configuration not stated),outcome,[1],inactive
same,AC50,[20],20 µM (active)
same,outcome,[2],inactive
same,outcome,[3],inactive
same,outcome,[4],inactive
same,outcome,[5],inactive
same,outcome,[6],inactive
same,outcome,[7],inactive
same,AC50,[8],20 µM (active)
same,outcome,[9],inactive
same,outcome,[11],inactive
same,outcome,[12],inactive
same,outcome,[13],inactive
same,outcome,[14],inactive
same,outcome,[15],inactive
same,outcome,[16],inactive
same,outcome,[17],inactive
same,outcome,[18],inactive
same,outcome,[19],inactive
c1ccc(-c2cccc(-c3ccccc3)c2)cc1,AC50,[1],5.57 µM (active)
same,AC50,[20],12.4 µM (active)
same,AC50,[2],20 µM (active)
same,outcome,[3],inactive
same,outcome,[4],inactive
same,outcome,[5],inactive
same,AC50,[6],7.05 µM (active)
same,outcome,[7],inactive
same,outcome,[8],inactive
same,outcome,[9],inactive
same,outcome,[11],inactive
same,AC50,[12],25.4 µM (active)
same,AC50,[13],29.7 µM (active)
same,AC50,[14],29.9 µM (active)
same,AC50,[15],23.9 µM (active)
same,AC50,[16],20 µM (active)
same,AC50,[17],29.5 µM (active)
same,AC50,[18],0.75 µM (active)
same,AC50,[19],30.2 µM (active)
